{"source": "paper PMC7862700", "about": "“An all-to-all approach to the identification of sequence-specific readers for epigenetic DNA modifications on cytosine”", "assay_in_all_cases": "DAPPL (digital affinity profiling via proximity ligation, sequencing); 10 mM Tris-HCl pH 7.5, 50 mM NaCl, 1 mM DTT, 4% glycerol, room temperature, 30 min; GST-TFs on glutathione beads, 16-mer random dsDNA library, 0.1% formaldehyde crosslink after washing; high values mean tight binding", "conditions_in_all_cases": "protein: recombinant; tags: N-terminal GST; dsDNA, one strand shown", "key": {"ETV1": {"target": "ETV1 (Homo sapiens, UniProt P50549 1-477)", "sequence (P50549 whole entry, the tested form may be a part)": "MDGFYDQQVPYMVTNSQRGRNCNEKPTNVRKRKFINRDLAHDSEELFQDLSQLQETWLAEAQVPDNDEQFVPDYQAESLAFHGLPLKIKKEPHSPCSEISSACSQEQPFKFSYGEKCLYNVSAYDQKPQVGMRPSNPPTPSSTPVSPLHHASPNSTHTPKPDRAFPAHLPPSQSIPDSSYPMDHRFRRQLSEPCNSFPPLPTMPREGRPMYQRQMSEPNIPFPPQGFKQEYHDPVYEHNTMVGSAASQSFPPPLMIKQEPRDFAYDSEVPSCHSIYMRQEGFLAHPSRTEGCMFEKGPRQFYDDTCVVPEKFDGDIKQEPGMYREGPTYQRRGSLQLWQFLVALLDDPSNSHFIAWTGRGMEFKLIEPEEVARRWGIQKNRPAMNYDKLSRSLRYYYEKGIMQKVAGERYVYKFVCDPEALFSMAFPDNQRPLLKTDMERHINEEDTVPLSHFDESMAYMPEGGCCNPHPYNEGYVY", "procedure,_shortened": "(§1)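 Sequencing on an Illumina NextSeq500 followed washing, crosslinking with 0.1% formaldehyde, proximity ligation (BsaI/T4 ligase, 1 h, 37 °C) and PCR amplification of pools that had been incubated for 30 min at room temperature with 200 nmole of a random double-stranded 16-mer DNA library in Tris/NaCl/DTT/glycerol buffer. Each pool held DNA-barcoded human transcription factors, expressed in yeast as GST fusions and captured on glutathione beads, plus a tag-only sample. Binding signal is a hexamer's read frequency for a factor divided by its frequency in the tag-only sample.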"}, "ERF": {"target": "T1, ERF (Homo sapiens, UniProt P50548 1-548)", "T1 sequence": "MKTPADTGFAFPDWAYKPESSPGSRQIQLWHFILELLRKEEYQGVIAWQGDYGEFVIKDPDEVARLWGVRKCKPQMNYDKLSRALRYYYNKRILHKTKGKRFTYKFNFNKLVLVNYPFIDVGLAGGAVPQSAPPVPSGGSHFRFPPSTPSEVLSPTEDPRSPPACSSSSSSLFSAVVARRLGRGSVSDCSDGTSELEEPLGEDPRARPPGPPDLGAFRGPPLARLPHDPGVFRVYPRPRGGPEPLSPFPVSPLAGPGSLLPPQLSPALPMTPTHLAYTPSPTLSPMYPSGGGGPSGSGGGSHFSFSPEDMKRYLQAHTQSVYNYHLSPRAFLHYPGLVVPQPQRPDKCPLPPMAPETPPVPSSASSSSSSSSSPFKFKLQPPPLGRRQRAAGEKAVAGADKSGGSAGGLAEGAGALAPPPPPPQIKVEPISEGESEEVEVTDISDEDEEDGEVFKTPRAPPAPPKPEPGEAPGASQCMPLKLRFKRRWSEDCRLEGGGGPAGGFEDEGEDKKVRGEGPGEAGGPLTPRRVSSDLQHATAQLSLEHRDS", "procedure,_shortened": "as §1"}, "ETV3L": {"target": "T2, ETV3L (Homo sapiens, UniProt Q6ZN32 1-361)", "T2 sequence": "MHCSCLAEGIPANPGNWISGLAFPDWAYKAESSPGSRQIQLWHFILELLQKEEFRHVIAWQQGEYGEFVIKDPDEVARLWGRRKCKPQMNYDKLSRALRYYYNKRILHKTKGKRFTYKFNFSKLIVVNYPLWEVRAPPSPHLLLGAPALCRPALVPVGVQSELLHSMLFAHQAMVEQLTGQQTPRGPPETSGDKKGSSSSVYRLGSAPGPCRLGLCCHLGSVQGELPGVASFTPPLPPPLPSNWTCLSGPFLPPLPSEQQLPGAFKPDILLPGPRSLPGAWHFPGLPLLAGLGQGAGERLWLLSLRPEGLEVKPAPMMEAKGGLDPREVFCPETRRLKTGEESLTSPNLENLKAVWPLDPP", "procedure,_shortened": "as §1"}, "ETS2": {"target": "T3, ETS2 (Homo sapiens, UniProt P15036 1-469)", "T3 sequence": "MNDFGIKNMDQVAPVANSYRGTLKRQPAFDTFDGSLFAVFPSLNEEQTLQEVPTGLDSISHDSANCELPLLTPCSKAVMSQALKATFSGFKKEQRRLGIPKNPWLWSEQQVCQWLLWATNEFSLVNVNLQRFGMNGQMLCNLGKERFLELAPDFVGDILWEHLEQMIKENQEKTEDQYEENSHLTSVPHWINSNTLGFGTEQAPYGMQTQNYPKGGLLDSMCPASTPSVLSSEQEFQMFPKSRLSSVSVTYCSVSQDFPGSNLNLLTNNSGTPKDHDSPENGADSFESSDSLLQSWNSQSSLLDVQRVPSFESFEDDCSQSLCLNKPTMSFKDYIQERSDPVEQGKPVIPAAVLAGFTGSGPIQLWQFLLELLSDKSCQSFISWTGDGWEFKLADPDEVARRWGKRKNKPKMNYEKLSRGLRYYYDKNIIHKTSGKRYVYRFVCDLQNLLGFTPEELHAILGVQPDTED", "procedure,_shortened": "as §1"}, "SPDEF": {"target": "T4, SPDEF (Homo sapiens, UniProt O95238 1-335)", "T4 sequence": "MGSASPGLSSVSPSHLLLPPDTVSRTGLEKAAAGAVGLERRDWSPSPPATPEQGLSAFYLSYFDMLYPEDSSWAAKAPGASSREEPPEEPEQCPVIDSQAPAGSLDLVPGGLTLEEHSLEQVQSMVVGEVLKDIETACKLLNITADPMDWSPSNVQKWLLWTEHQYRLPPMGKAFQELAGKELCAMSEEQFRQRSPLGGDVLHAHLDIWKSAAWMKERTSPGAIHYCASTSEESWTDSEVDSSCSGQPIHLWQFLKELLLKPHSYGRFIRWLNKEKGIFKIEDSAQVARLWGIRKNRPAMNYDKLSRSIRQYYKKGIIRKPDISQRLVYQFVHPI", "procedure,_shortened": "as §1"}, "ETV7": {"target": "T5, ETV7 (Homo sapiens, UniProt Q9Y603 1-341)", "T5 sequence": "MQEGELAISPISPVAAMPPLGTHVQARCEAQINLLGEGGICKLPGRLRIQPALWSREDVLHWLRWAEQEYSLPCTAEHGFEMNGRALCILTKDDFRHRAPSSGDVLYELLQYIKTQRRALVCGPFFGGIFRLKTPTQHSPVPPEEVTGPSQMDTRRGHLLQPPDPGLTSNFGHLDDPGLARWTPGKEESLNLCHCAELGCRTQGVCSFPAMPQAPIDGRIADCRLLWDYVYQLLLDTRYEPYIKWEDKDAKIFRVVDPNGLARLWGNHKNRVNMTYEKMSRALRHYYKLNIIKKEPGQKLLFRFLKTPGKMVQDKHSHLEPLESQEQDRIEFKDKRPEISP", "procedure,_shortened": "as §1"}, "ELF5": {"target": "T6, ELF5 (Homo sapiens, UniProt Q9UKW6-2 1-255)", "T6 sequence": "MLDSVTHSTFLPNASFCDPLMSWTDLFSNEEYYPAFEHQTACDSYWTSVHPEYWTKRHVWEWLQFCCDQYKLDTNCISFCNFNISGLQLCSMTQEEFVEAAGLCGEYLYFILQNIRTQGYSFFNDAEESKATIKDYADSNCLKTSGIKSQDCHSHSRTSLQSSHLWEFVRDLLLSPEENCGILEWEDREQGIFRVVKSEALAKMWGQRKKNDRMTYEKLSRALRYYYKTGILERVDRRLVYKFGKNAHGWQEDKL", "procedure,_shortened": "as §1"}, "ETV3": {"target": "T7, ETV3 (Homo sapiens, UniProt P41162-2 1-143)", "T7 sequence": "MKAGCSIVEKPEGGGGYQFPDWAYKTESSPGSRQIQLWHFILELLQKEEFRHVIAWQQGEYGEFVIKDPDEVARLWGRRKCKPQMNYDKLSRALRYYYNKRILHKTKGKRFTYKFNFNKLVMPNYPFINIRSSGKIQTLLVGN", "procedure,_shortened": "as §1"}, "ETV6": {"target": "ETV6 (Homo sapiens, UniProt P41212 1-452)", "sequence (P41212 whole entry)": "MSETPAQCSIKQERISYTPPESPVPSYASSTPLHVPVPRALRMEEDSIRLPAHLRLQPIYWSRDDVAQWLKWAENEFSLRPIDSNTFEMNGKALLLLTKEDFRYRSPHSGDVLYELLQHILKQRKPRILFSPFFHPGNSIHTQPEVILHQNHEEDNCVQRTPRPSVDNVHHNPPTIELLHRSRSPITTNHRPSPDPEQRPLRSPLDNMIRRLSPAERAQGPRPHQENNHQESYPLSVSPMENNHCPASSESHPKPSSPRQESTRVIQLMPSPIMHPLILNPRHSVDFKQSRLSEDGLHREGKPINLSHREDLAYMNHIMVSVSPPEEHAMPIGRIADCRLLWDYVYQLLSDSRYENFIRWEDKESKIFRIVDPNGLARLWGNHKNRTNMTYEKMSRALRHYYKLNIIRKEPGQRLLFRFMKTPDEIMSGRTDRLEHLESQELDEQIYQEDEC", "procedure,_shortened": "as §1"}}, "data": [{"sequence": "CCTGCG", "values": [{"measurement": "binding signal", "setting": "ETV1", "value": "1.39 fold enrichment (6-mer frequency, TF over GST control)"}, {"measurement": "binding signal", "setting": "ERF", "value": "1.22 fold enrichment (6-mer frequency, TF over GST control)"}, {"measurement": "binding signal", "setting": "ETV3L", "value": "1.49 fold enrichment (6-mer frequency, TF over GST control)"}, {"measurement": "binding signal", "setting": "ETS2", "value": "1.27 fold enrichment (6-mer frequency, TF over GST control)"}, {"measurement": "binding signal", "setting": "SPDEF", "value": "1.23 fold enrichment (6-mer frequency, TF over GST control)"}, {"measurement": "binding signal", "setting": "ETV7", "value": "1.38 fold enrichment (6-mer frequency, TF over GST control)"}, {"measurement": "binding signal", "setting": "ELF5", "value": "1.3 fold enrichment (6-mer frequency, TF over GST control)"}, {"measurement": "binding signal", "setting": "ETV3", "value": "1.4 fold enrichment (6-mer frequency, TF over GST control)"}, {"measurement": "binding signal", "setting": "ETV6", "value": "1.35 fold enrichment (6-mer frequency, TF over GST control)"}]}]}
